Assay results published in PubChem BioAssay.
A number with no mark means an inactive call. Activity calls are given as the source filed them.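 Rule for the calls, unless noted: active = luciferase signal above three times the same-plate solvent-only control wells; inactive = the rest.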

Assays:
[1] = target: 6-phosphogluconate dehydrogenase, decarboxylating (Homo sapiens) (UniProt P52209); assay: inhibition of human phosphogluconate dehydrogenase – biochemical, recombinant enzyme, NADPH absorbance, primary screen (AID 1159550;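 active = at least 20% inhibition of 6-phosphogluconate dehydrogenase activity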); details: recombinant 6PGD, NADPH absorbance 341 nm; at 10 µM; active compounds read high
[2] = target: Mitogen-activated protein kinase 7 (Homo sapiens) (UniProt Q13164); assay: Gal4-ERK5 driven luciferase induction – cell-based, HTS, primary screen (AID 1508626); details: HeLa Gal4-ERK5 transactivation, 18 h, at 5 µM, active compounds read high;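 note: luciferase driven by Gal4-ERK5 fusion binding five Gal4 sites before minimal TATA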
Mitogen-activated protein kinase 7 (Homo sapiens), sequence (Q13164 whole entry, looked up, the tested form may be a part): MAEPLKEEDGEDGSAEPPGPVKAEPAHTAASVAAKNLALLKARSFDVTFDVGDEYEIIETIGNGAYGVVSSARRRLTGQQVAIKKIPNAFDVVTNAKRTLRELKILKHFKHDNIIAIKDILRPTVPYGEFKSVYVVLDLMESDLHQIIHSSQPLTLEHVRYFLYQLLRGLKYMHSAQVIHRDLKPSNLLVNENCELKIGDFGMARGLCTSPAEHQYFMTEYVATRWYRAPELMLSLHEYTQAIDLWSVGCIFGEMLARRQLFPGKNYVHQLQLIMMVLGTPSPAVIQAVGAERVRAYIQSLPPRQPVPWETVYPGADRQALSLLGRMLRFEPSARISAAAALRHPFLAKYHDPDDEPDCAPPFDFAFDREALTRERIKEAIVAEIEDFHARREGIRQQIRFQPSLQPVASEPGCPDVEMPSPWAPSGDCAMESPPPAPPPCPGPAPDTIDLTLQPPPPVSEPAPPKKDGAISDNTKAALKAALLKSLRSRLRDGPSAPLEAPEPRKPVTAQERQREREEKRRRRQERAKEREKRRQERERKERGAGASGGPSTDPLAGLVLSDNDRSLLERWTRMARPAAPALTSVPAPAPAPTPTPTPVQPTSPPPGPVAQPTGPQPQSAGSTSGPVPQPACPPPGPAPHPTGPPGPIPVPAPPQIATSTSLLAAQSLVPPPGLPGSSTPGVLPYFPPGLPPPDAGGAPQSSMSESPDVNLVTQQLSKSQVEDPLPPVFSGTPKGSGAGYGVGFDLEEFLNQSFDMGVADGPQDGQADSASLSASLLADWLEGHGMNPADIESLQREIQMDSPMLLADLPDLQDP

6-phosphogluconate dehydrogenase, decarboxylating (Homo sapiens), sequence (P52209 whole entry, looked up, the tested form may be a part): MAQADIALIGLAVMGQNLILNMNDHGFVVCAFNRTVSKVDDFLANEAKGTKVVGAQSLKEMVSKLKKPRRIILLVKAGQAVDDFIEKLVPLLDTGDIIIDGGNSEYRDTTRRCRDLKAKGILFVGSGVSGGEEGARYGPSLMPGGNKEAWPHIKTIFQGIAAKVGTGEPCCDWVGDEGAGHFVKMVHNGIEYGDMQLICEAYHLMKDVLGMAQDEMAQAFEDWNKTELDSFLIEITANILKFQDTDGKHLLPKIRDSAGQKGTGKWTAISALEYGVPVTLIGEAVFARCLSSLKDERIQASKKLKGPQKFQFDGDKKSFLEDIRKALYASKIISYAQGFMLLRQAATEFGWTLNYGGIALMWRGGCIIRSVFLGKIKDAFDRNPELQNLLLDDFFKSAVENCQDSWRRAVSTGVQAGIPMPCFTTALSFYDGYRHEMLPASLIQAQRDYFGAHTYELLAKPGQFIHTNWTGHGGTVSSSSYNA

Compound	inhibition [1]	luciferase signal [2]
COc1ccc2c(c1)OC/C(=C/c1ccc(OC)c(OC)c1)C2=O	-0.769%	36 AU
COS(C)(=O)=O	6.76%	124 AU
O=C(O)C1CC([C@@H]2CCCCN2)CN2CCCCC12 (stereo not given in full)	18.1%	220 AU (active)
O=C1CC[C@]23/C=C\C(=O)NCCCCNCCCNC(=O)/C=C\c4ccc(c2c4)O[C@@H]3C1	-0.518%	36 AU
COc1ccc(-c2cc(=O)c3ccccc3o2)cc1OC	-3.02%	76 AU
CC1C2[C@]3(CC[C@H]1C)CCC1(C)[C@@]2(C=CC2[C@@]4(C)CC[C@H](O)C(C)(C)C4CC[C@]21C)OC3=O (stereo not given in full)	5.53%	56 AU
CC(=O)CC(=O)CCC(=O)O	9.16%	80 AU
COc1cc(O)c2c(=O)cc(-c3ccc(OC)c(-c4c(O)cc(O)c5c(=O)cc(-c6ccc(O)cc6)oc45)c3)oc2c1	-1.48%	24 AU
COC(=O)C[C@H]1C(C)(C)[C@H](OC(C)=O)[C@@H]2CC3=C4CC(=O)O[C@@H](c5ccoc5)[C@]4(C)CC[C@@H]3C1(C)C2=O	7.02%	24 AU
COC(=O)C[C@H]1C2(C)CC34OC5(C)O[C@@]6([C@H](OC)C(OC(=O)C(C)C)[C@]7(C)C(/C(=C(/OC)C(C)C)C(=O)O[C@H]7c7ccoc7)[C@@]6(O5)[C@H](OC)[C@@]3(OC)C2OC(C)=O)[C@]14C (stereo not given in full)	-3.86%	20 AU
CC1=C[C@@H]2[C@@H](CC1)[C@](C)(O)CC[C@H]2C(C)C	9.65%	48 AU
COC(=O)c1c(C)cc(OC)cc1O	-8.1%	32 AU
C[C@@H]1O[C@@H](O[C@H]2[C@H](O[C@H]3CC[C@@]4(C)[C@@H](CC[C@]5(C)[C@@H]4CC=C4[C@@H]6CC(C)(C)CC[C@]6(C(=O)O)CC[C@]45C)[C@]3(C)CO)OC[C@H](O)[C@@H]2O)[C@H](O)[C@H](O)[C@H]1O	10.9%	40 AU
COc1ccc(-c2oc3cc(O[C@@H]4O[C@H](CO)[C@@H](O)[C@H](O)[C@H]4O)c(OC)c(O)c3c(=O)c2OC)cc1O	-33.5%	172 AU
COC(=O)C[C@H]1C2(C)CC34OC5(C)O[C@@]6([C@H](OC(C)=O)C(OC(C)=O)[C@]7(C)C(/C(=C(/O)C(C)C)C(=O)O[C@H]7c7ccoc7)[C@@]6(O5)[C@H](OC(C)=O)[C@@]3(O)C2OC(=O)C(C)C)[C@]14C (stereo not given in full)	-3.02%	24 AU
COC(=O)CC1C(C)(C)C(OC(C)=O)[C@@H]2[C@@H](OC(C)=O)[C@]34O[C@@]2(O)[C@]1(C)C3CC[C@]1(C)C4=CC(=O)O[C@H]1c1ccoc1 (stereo not given in full)	-1.28%	12 AU
CC(=O)O[C@H]1CC[C@@]2(C)C(=CC=C3[C@@H]4CC[C@H]([C@H](C)/C=C/[C@H](C)C(C)C)[C@@]4(C)CC[C@@H]32)C1	14.6%	72 AU
COC(=O)CCCOc1ccc(Cl)cc1Cl	-8.02%	60 AU
COC(=O)/C(=C1/OC(=O)C(c2ccccc2)=C1O)c1ccccc1	11.9%	68 AU
COc1cc2c3cc1Oc1c(OC)c(OC)cc4c1[C@@H](Cc1ccc(O)c(c1)Oc1ccc(cc1)C[C@@H]3N(C)CC2)N(C)CC4	14.7%	64 AU
C[C@H](CCC(=O)O)[C@H]1CC[C@H]2[C@@H]3[C@H](O)C[C@@H]4C[C@H](O)CC[C@]4(C)[C@H]3C[C@H](O)[C@]12C	-7.09%	28 AU
C[C@H]1[C@H](C)CC[C@]2(CO)CC[C@]3(C)C(=CC[C@@H]4[C@@]5(C)CC[C@H](O)C(C)(C)[C@@H]5CC[C@]43C)[C@H]12	-50.4%	52 AU
CC(=O)O[C@@H]1CC(=O)[C@@]2(C)C(CC(=O)[C@]3(C)C2CC[C@@]2(C)[C@H](c4ccoc4)OC(=O)C4OC423)C1(C)C (stereo not given in full)	9.95%	24 AU
COc1cc(OC)c2c(=O)c(-c3ccccc3)coc2c1	10.4%	68 AU
CC1(C)CC[C@]2(C(=O)O)CC[C@]3(C)C(=CC[C@@H]4[C@@]5(C)CC[C@H](O)[C@@](C)(CO)[C@@H]5CC[C@]43C)[C@@H]2C1	-1.09%	76 AU
O=C(O)c1cc(O)c2c(c1)C(=O)c1cc(O)cc(O)c1C2=O	6.18%	76 AU
CC1(C)CC[C@]2(C)CC[C@]3(C)C(=CC[C@@H]4[C@@]5(C)CC[C@H](O)C(C)(C)[C@@H]5CC[C@]43C)[C@@H]2C1	10.2%	20 AU

Compound	inhibition [1]	luciferase signal [2]
CC(=O)Oc1c(-c2ccccc2)oc2c(CC=C(C)C)c3c(c(OC(C)=O)c2c1=O)C=CC(C)(C)O3	7.48%	40 AU
C[C@@H]1CC[C@H]2[C@](C)(CO)[C@@H](O)CC[C@]2(C)[C@@]12CC[C@@](CO)(CCO)O2	-5.82%	48 AU
COc1ccc2c(c1)CC[C@@H]1[C@@H]2CC[C@]2(C)[C@@H](O)CC[C@@H]12	-8.02%	36 AU
CC(C)=CCc1c(O)cc2occ(-c3ccc4c(c3)OCO4)c(=O)c2c1O	-0.247%	104 AU
O=C(O)CN(CC(=O)O)Cc1cc2c(cc1O)Oc1cc(O)c(CN(CC(=O)O)CC(=O)O)cc1C21OC(=O)c2ccccc21	-1.59%	140 AU
COC(=O)C[C@H]1C(C)(C)[C@@H](O)[C@@H]2CC3=C4C=C(OC)O[C@@H](c5ccoc5)[C@]4(C)CCC3[C@@]1(C)C2=O (stereo not given in full)	1.56%	28 AU
OC[C@H]1O[C@@](CO)(O[C@H]2O[C@H](CO)[C@@H](O)[C@H](O)[C@H]2O)[C@@H](O[C@H]2O[C@H](CO)[C@@H](O)[C@H](O)[C@H]2O)[C@@H]1O	15.1%	60 AU
COc1ccc(-c2cc(=O)c3c(O)c(OC)c(O[C@@H]4O[C@H](CO[C@@H]5O[C@@H](C)[C@H](O)[C@@H](O)[C@H]5O)[C@@H](O)[C@H](O)[C@H]4O)cc3o2)cc1	-2.78%	76 AU
COc1cccc(/C=C/C(=O)O)c1C(C)C	0.939%	24 AU
O=c1cc(-c2ccc(O)cc2)oc2cc(O[C@@H]3O[C@H](CO)[C@@H](O)[C@H](O)[C@H]3O)cc(O)c12	-5.65%	120 AU
Cc1cc(O)c2c(c1O)C(=O)c1c(O)cc(C)c(O)c1C2=O	2.78%	48 AU
COC1=C(O)c2cc3oc(C(C)=O)c(O)c3c(O)c2C(=O)C1=O	1.87%	52 AU
NC(=O)NCCC[C@H](N)C(=O)O	15.5%	72 AU
COC(=O)[C@@H]1OC(=O)[C@H]2O[C@@]23[C@@]1(C)CCC1[C@@]2(C)CCC(=O)C(C)(C)C2C[C@@H](OC(C)=O)[C@]13C (stereo not given in full)	7.3%	40 AU
COC(=O)C[C@H]1C(C)(C)[C@@H](O)[C@@H]2CC3=C4CC(O)O[C@@H](c5ccoc5)[C@]4(C)CCC3[C@@]1(C)C2=O (stereo not given in full)	-13.5%	36 AU
O=C(Cc1ccccc1)NO	-18.4%	68 AU
CC(C)CCC[C@@H](C)[C@H]1CC[C@H]2[C@@H]3C[C@@H](O)[C@@]4(O)C[C@@H](O)CC[C@]4(C)[C@H]3CC[C@]12C	-2.71%	88 AU
C[C@@H]1CC[C@H]2C(C)(C)[C@H]3C[C@@]12CC[C@@]3(C)O	1.71%	28 AU
COc1cccc2c1CCC1=CC(=O)CC[C@@]12C	-1.6%	40 AU
OC[C@@H](O)[C@@H](O)C(O)[C@H](O)[C@@H](O)CO (stereo not given in full)	-5.44%	56 AU
CC1C2[C@]3(CC[C@H]1C)CCC1(C)[C@@]2(C=CC2[C@@]4(C)CCC(=O)C(C)(C)C4CC[C@]21C)OC3=O (stereo not given in full)	17.9%	100 AU
COC1[C@H](O)[C@@H](O)C(O)[C@H](O)[C@H]1O (stereo not given in full)	-7.09%	136 AU
C/C=C(/C)C(=O)O[C@@H]1c2c(ccc3ccc(=O)oc23)OC(C)(C)[C@@H]1OC(C)=O	4.61%	56 AU
COc1cc(/C=C/CO)ccc1O	17.3%	96 AU
COc1ccc(C2CC(=O)c3ccc(OC)cc3O2)cc1 (stereo not given)	21.7% (active)	84 AU
C/C1=C\CCC(=O)C2CC(C)(C)C2CC1 (stereo not given)	-1.45%	60 AU
CC(C)C1=CC2=CC[C@@H]3[C@](C)(CCC[C@@]3(C)C(=O)O)[C@H]2CC1	-6.38%	44 AU

Compound	inhibition [1]	luciferase signal [2]
C[C@@H]1CC[C@@]2(OC1)O[C@H]1C[C@H]3[C@@H]4CC[C@H]5C[C@@H](O)CC[C@]5(C)[C@H]4CC[C@]3(C)[C@H]1[C@@H]2C	-2.45%	36 AU
C[C@H](CCC(=O)O)[C@H]1CC[C@H]2[C@@H]3CC[C@@H]4C[C@H](O)CC[C@]4(C)[C@H]3C[C@H](O)[C@]12C	-3.07%	28 AU
CC(=O)OC1C[C@@]2(C)[C@H](c3ccoc3)OC(=O)[C@H]3O[C@]32[C@@]2(C)C1[C@]1(C)C(C[C@H]2OC(C)=O)C(C)(C)[C@H](OC(C)=O)C[C@@H]1OC(C)=O (stereo not given in full)	-3.59%	24 AU
O=C(O)/C=C(/CC(=O)O)C(=O)O	8.82%	60 AU
CC1/C(=N/O)C[C@@H]2C[C@H]1C2(C)C (stereo not given in full)	-7.59%	52 AU
COC1=C[C@@H](C)[C@@H]2C[C@H]3OC(=O)C[C@H]4C(C)=C(OC)C(=O)[C@H]([C@@]2(C)C1=O)[C@@]34C	-9.87%	40 AU
CC(=O)O[C@H]1CC[C@@]2(C)C(=CC(=O)[C@H]3[C@@H]4CC[C@H]([C@H](C)CCCC(C)C)[C@@]4(C)CC[C@@H]32)C1	-8.76%	76 AU
CC(=O)N1CCC[C@H]1C(=O)O	11.4%	52 AU
COC(=O)c1c(OC)cc2c(c1C)Oc1c(Cl)c(OC(C)=O)c(Cl)c(C)c1C(=O)O2	-6.07%	44 AU
CO[C@H]1C=C[C@@]23c4cc5c(cc4CN(C[C@@H]2O)[C@H]3C1)OCO5	13.8%	44 AU
C=C1C2CCC3(C)C(c4ccoc4)OC(=O)CC13OC1CC(OC(C)=O)C(C)(C)C(CC(=O)OC)C12C (stereo not given)	5.49%	56 AU
CCC(=O)O[C@H]1CC[C@H]2[C@@H]3CCc4cc(O)ccc4[C@H]3CC[C@]12C	-10.1%	24 AU
O=C(Cc1cccs1)N[C@@H]1C(=O)N2C(C(=O)[O-])=C(C[n+]3ccccc3)CS[C@H]12	0.514%	112 AU
C[N+]1(C)C[C@H](O)C[C@H]1C(=O)[O-]	0.213%	60 AU
CC[C@H](CC[C@@H](C)[C@H]1CC[C@H]2[C@@H]3CC=C4C[C@@H](OC(C)=O)CC[C@]4(C)[C@H]3CC[C@]12C)C(C)C	9.08%	36 AU
CC(=O)O[C@H]1C[C@@H](OC(C)=O)C(C)(C)[C@@H]2C[C@@H](OC(C)=O)[C@]3(C)[C@H](CC[C@@]4(C)[C@H](c5ccoc5)OC(=O)[C@H]5O[C@@]534)[C@@]12C	-4.75%	12 AU
COC(=O)CC[C@@H](C)[C@H]1CC[C@H]2[C@@H]3[C@H](O)C[C@@H]4C[C@H](O)CC[C@]4(C)[C@H]3C[C@H](O)[C@]12C	-4.15%	252 AU (active)
CC(=O)O[C@]1(C)CC[C@@]23C[C@@H]1C(C)(C)[C@@H]2CC[C@H]3C	13.3%	56 AU
CC1(O)CC2C(CC1O)C2(C)C (stereo not given)	13.8%	60 AU
CC(=O)OCC1(O)CC23CCC4c5ccoc5CCC4(C)C2CCC1C3 (stereo not given)	4.27%	24 AU
COc1c(O)cc2c(-c3ccccc3)cc(=O)oc2c1OC	-3.61%	48 AU
COc1cc(C/C=C/c2ccccc2)c(OC)cc1O	9.29%	56 AU
O=C(/C=C(\O)c1ccccc1)c1ccccc1O	-0.592%	16 AU
C[C@H]1[C@H](C)CC[C@]2(C(=O)O)CC[C@]3(C)C(=CC[C@@H]4[C@@]5(C)C[C@@H](O)[C@H](O)[C@@](C)(CO)[C@@H]5[C@H](O)C[C@]43C)[C@H]12	2.44%	48 AU
Cn1c(=O)[nH]c2nc[nH]c2c1=O	-4.63%	56 AU
COc1ccc(C(C)=O)c(OC)c1	-3.95%	76 AU
